Screens from PubChem BioAssay.
This is a sample that favours compounds with a hit; in the whole collection about 6% have one here.
D1 ag = agonists of human D1 dopamine receptor; P21728; HEK293 T-REx D1 cells, calcium flux, agonist mode; activation, % at 2 µM; actives 1% (n = 360,000); AID 504660; in the data active means activation above about 30%
Target sequence (P21728 whole entry, looked up): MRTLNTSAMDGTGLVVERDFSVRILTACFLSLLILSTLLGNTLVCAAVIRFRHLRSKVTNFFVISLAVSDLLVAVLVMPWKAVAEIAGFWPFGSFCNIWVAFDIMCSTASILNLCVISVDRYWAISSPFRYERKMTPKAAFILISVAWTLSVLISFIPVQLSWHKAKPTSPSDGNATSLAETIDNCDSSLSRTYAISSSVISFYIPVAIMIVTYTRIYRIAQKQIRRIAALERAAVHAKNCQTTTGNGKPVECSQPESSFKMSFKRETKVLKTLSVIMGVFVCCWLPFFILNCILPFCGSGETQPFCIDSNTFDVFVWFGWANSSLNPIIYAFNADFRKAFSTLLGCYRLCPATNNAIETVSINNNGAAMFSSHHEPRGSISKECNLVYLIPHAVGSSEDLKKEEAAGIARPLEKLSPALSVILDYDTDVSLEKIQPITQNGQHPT
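Inducible HEK293 T-REx D1 cells, force-coupled to calcium signalling, were plated at 4000 cells/well with tetracycline and held overnight at 30 C. After no-wash calcium dye loading, compound-evoked calcium rise over 180 s flagged agonists.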
DRD3 antagonist = D3 dopamine receptor (human) antagonism; P35462; D3R cells, DiscoveRx beta-arrestin luminescence, antagonist mode; stronger effect = lower value; max response, negative = inhibition, %; actives 2.5% (n = 360,000); AID 652054; in the data active means max response below about -50%; inconclusive means no clear call, values can overlap the other calls
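Cells plated overnight at 1500 cells/well, then exposed to library compounds with dopamine controls for 90 minutes at 37 degrees C. DiscoveRx reagent added for 30–60 minutes at room temperature; luminescence read, quantitative HTS format.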
D1 antag = human D1 dopamine receptor antagonism; P21728; actives 3.2% (n = 360,000); AID 504652; HEK293 TREx D1 cells, calcium flux, dopamine EC80; stronger effect = lower value; activity change, negative = inhibition, % at 10 µM; in the data active means activity change below about -30%
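Tetracycline-induced HEK293 Trex D1 cells, force-coupled to calcium, dye-loaded; compounds added and read 180 s, then EC80 dopamine added and calcium flux tracked kinetically another 180 s.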
DRD3 agonist = D3 dopamine receptor (human) agonism; P35462; D3R DiscoveRx beta-arrestin cells, luminescence, 90 min; max activation, %; actives 0.58% (n = 410,000); AID 652048; in the data active means max activation above about 30%
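Agonist mode: compounds and dopamine controls were applied to plated cells for 90 min at 37 degrees C after an overnight attachment at 1500 cells/well. Luminescent read-out followed 30 - 60 minutes at room temperature with DiscoveRx detection reagent.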
Chronic BCR inh = chronic active BCR signaling inhibition. ABC-DLBCL IkBa-CBG/CBR reporter, luminescence ratio, 4 h. actives 0.05% (n = 340,000). Potency, µM (highest dose often 46.1 µM), usual class: inhibitors; active means well fitted inhibition curve with a large enough effect in the signal ratio, with a control signal flat, not every such curve was filed as active; inconclusive means small, poorly fitted or top-dose-only effect, or effect the other way, or a change in a side signal; the % refers to the signal ratio
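Concentration-response series (up to 46 uM) were applied to TMD8 dual-reporter cells for 4 h at 37C with doxycycline. Green/red ratio, after filter-overlap correction, defined %Activity; red signal alone was normalised to basal cells and zero luminescence.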
D1 PAM = enhances dopamine response at the human D1 receptor; P21728; HEK293 TREx D1 cells, calcium flux, dopamine EC20 potentiation; potentiation, % at 10 µM; actives 0.036% (n = 360,000); AID 504651; in the data active means potentiation above about 30%
A number is an active result.

Screening COc1ccc(NC(=O)CC2C(=O)N(c3cccc(OC)c3)C(=O)N2Cc2cccnc2)cc1 (configuration not stated) returned D1 ag inactive, D1 antag -65, DRD3 agonist inactive and D1 PAM inactive.
Screening O=C(NCCSCc1ccco1)Nc1ccc(Cl)cc1 returned D1 ag inactive, DRD3 antagonist inactive, D1 antag -30, DRD3 agonist inactive and D1 PAM inactive.
Screening C=CCNCCCCOc1cccc(Br)c1 returned D1 ag 31.9, DRD3 antagonist -61.7, D1 antag inactive, DRD3 agonist inactive, Chronic BCR inh inactive and D1 PAM inactive.
Screening COc1ccc(CCNCC(O)COc2cccc(Br)c2)cc1 (configuration not stated) returned D1 ag 30.0, DRD3 antagonist inactive, D1 antag inactive, DRD3 agonist inactive, Chronic BCR inh inconclusive and D1 PAM inactive.
For O=C(Nc1ccc(Cl)cc1)C1CCN(S(=O)(=O)c2ccc(Br)s2)CC1 the results were D1 ag inactive, D1 antag inactive, DRD3 agonist inactive and D1 PAM inactive.
CCCCOc1ccc(Br)cc1/C(C)=N/NC1=NCCN1 was read as D1 ag inactive, DRD3 antagonist inactive, D1 antag inactive, DRD3 agonist inactive, Chronic BCR inh inconclusive and D1 PAM inactive.
For CCOC(=O)/C=C/C(=O)Nc1cccc([N+](=O)[O-])c1 the results were D1 ag inactive, DRD3 antagonist inactive, D1 antag inactive, DRD3 agonist inactive, Chronic BCR inh inconclusive and D1 PAM inactive.
For Cc1ccc(C(=O)NNC(=O)CSc2nnc3c(n2)[nH]c2ccc(C)cc23)cc1 the results were D1 ag inactive, DRD3 antagonist inactive, D1 antag inactive, DRD3 agonist inactive, Chronic BCR inh inactive and D1 PAM inactive.
For Cc1cccc(-n2c(=O)c3c(c4cc(C)ccc4n3C)n(CC(=O)NCC3CCCO3)c2=O)c1 (configuration not stated) the results were D1 ag inactive, D1 antag inactive, DRD3 agonist inactive and D1 PAM inactive.
For COC(=O)c1[nH]c2cc(C)ccc2c1NC(=O)CN1CCc2cc(OC)c(OC)cc2C1 the results were D1 ag inactive, DRD3 antagonist -67, D1 antag inactive, DRD3 agonist inactive, Chronic BCR inh inactive and D1 PAM inactive.
For COc1ccc(NC(=O)Nc2ccc3c(c2)CCC3)cc1OC the results were D1 ag inactive, DRD3 antagonist inactive, D1 antag inactive, DRD3 agonist inactive, Chronic BCR inh inactive and D1 PAM inactive.
`Cn1cc(C[C@H](C(=O)O)N2C(=O)c3ccc(C(=O)O)cc3C2=O)c2ccccc21` gave D1 ag inactive, D1 antag inactive, Chronic BCR inh inactive and D1 PAM inactive.
O=C(OCc1cn([C@H]2CN(C(=O)c3cccs3)[C@@H](c3ccccc3)C[C@@H]2O)nn1)c1ccccc1 was read as DRD3 antagonist inactive and DRD3 agonist inactive.
CCN1C(=NCc2ccc(OC)cc2)N[C@@H](c2ccccc2)C(C(=O)OC)=C1C was read as D1 ag inactive, DRD3 antagonist inactive, D1 antag inactive, DRD3 agonist 41, Chronic BCR inh inactive and D1 PAM inactive.
COc1cc(Cl)ccc1OCc1cc(C(=O)N2C[C@]3(C)C[C@H]2CC(C)(C)C3)no1 was read as D1 ag 37.6, DRD3 antagonist inactive, D1 antag inactive, DRD3 agonist inactive, Chronic BCR inh inactive and D1 PAM inactive.
Screening Cc1cc(NC(=O)COn2nnc3ccc(Cl)cc32)no1 returned D1 ag inactive, DRD3 antagonist inactive, D1 antag inactive, DRD3 agonist inactive, Chronic BCR inh inactive and D1 PAM inactive.
`O=C(O)c1ccccc1C(=O)Nc1cccc([N+](=O)[O-])c1` gave D1 ag inactive, DRD3 antagonist inactive, D1 antag inactive, DRD3 agonist inactive, Chronic BCR inh inactive and D1 PAM inactive.
`COC(=O)[C@@]12CCCCN1[C@H](c1ccc(-c3ccc(Cl)c(Cl)c3)c(OC)c1)[C@H]1C(=O)N(C)C(=O)[C@H]12` gave DRD3 antagonist inactive, DRD3 agonist inactive and Chronic BCR inh inconclusive.
Cn1cc(S(=O)(=O)N2CCc3ccccc32)cc1C(=O)Nc1ccc(Cl)cc1 was read as D1 ag inactive, DRD3 antagonist inactive, D1 antag -37, DRD3 agonist inactive, Chronic BCR inh inconclusive and D1 PAM inactive.
`O=C(Nc1c(-c2ccc(F)cc2)nc2ccccn12)c1ccccc1F` gave D1 ag inactive, D1 antag inactive, DRD3 agonist inactive and D1 PAM inactive.
